# Experimental data from PubChem BioAssay AID449762 (Southern Research Specialized Biocontainment Screening …, 2010).
# Hit rate of the full screen: of about 330,000 compounds, about 1,900 (0.58%) were called active. Roughly 4% stayed inconclusive and do not appear here. The list is a sample of the results. Potency and affinity values are given separately. Values without a mark were called inactive. Cut-off read from the data, not from the text of the source: inconclusive = inhibition above about 70% without an active follow-up result; inactive = below that.
# Assay: M. tuberculosis growth inhibition, HTS (AID 449762);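 note: bacterial growth assessed after seven days of incubation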
# Conditions: M. tuberculosis H37Rv growth inhibition, 7H9 media; at 25 µM; hits give high values
row,SMILES,inhibition
1,Cc1ccc(-n2c(C)c3c(C)nnc(C)c3c2C)cc1C,39.9%
2,Cc1cc(-n2c(C)c3c(C)nnc(C)c3c2C)ccc1N,-1.53%
3,COc1cc(NS(C)(=O)=O)c(OC)cc1NC(=O)c1ccccc1,-13.2%
4,NC(=O)N/N=C1\c2ccccc2-c2c(C(N)=O)cccc21,-8.45%
5,N#Cc1cccc2c1-c1ccccc1/C2=N/NC(N)=S,11.6%
6,COc1cccc(C(=O)NCC2CCCN2S(=O)(=O)c2cccs2)c1 (stereo not drawn),-3.52%
7,CCOC(=O)CNC(=S)n1ncnc1N,-5.34%
8,CNC(=S)n1cnc(N)n1,-9.24%
9,CCc1nc2nc(C)c(NS(=O)(=O)c3ccc(Br)s3)c(=O)n2[nH]1,-4.89%
10,CCC1CCCCN1C(=O)c1ccc2c(c1)C(=O)N(c1ccc(C)cc1)C2=O (stereo not drawn),7.37%
11,CNC(=S)NC1CC2CCC(C1)N2Cc1ccccc1 (stereo not drawn),-6.1%
12,CNC(=S)NC1CC2CCCC(C1)N2Cc1ccc(C)cc1 (stereo not drawn),-9.32%
13,CCc1ccc(NC(=S)NC2CC3CCCC(C2)N3Cc2ccccc2)cc1 (stereo not drawn),9.67%
14,CCNC(=S)NC1CC2CCCC(C1)N2Cc1ccc(C)cc1 (stereo not drawn),-6.09%
15,C/C(N)=C(/C#N)C(=O)COC(=O)CCSc1ccccc1Cl,-0.73%
16,O=C(Nc1ccc(Br)cc1Br)c1cccc2c1C(=O)N(C1CCCCC1)C2,10.8%
17,CC(C)C[C@H](NC(=O)CCCn1nnc2ccccc2c1=O)C(=O)O,7.06%
18,Cc1cc(C)c2c(CC(=O)NNC(=O)c3ccccc3)coc2c1,-11.5%
19,COc1ccc(N=Nc2ccc3ccccc3c2)c(O)c1,53.5%
20,COc1cc(N=Nc2ccccc2C(=O)O)ccc1O,5.29%
21,Cc1ccnc(NC(=O)c2cc3ccccc3oc2=O)c1,45.2%

row,SMILES,inhibition
1,O=C(Nc1ccccn1)c1cc2ccccc2o1,3.67%
2,O=C(CN1C(=O)NC2(CCCc3ccccc32)C1=O)NCCc1ccc(F)cc1 (stereo not drawn),1.6%
3,O=C(CSc1ccccc1)N1CCN(c2ccc(F)cc2)CC1,-5.77%
4,COc1cccc(/C=C/C(=O)OCC(=O)Nc2ccc(N3CCOCC3)cc2)c1OC,-2.5%
5,CC(C)OC(=O)CSc1nnc(CNc2nc(-c3ccccc3)cs2)n1C,0.34%
6,COC(=O)CSc1nnc(CNc2nc(-c3ccccc3)cs2)n1C,-7.67%
7,COC(=O)[C@H](CC(C)C)NS(=O)(=O)N[C@@H](CC(C)C)C(=O)OC,-8.61%
8,COC(=O)c1c(NC(=O)C(=O)N2CCCCC2)sc2c1CC(C)(C)OC2,5.56%
9,CC1(C)Cc2c(sc(NC(=O)C(=O)N3CCCC3)c2C(=O)O)CO1,1.82%
10,COc1ccc2ccc3c(c2c1)N=CC1(O3)N(C)c2ccccc2C1(C)C (stereo not drawn),-4.4%
11,COc1ccc(N2CCN(C(=O)COCC(=O)O)CC2)cc1,-6.23%
12,COc1ccc(C(=O)NCCS(=O)(=O)N2CCN(C(=O)c3ccco3)CC2)cc1,-5.88%
13,O=C(CSc1n[nH]c(=O)[nH]c1=O)c1ccccc1,51.6%
14,COc1ccc(C(=O)CSc2n[nH]c(=O)[nH]c2=O)cc1,-1.42%
15,COc1ccc(NC(=S)NC2CCCCC2)c(OC)c1,4.99%
16,CCOc1ccccc1C(=O)N1CCN=C1SCc1cccnc1,10.2%
17,O=C(c1cc2ccccc2o1)N1CCN(S(=O)(=O)c2cccs2)CC1,0.69%
18,O=C(c1ccco1)N1CCN(S(=O)(=O)c2ccc(Cl)s2)CC1,-11.2%
19,CCOC(=O)Cc1nnc(NC(=O)c2ccccc2OC)s1,-7.9%
20,N#Cc1ccc(S(=O)(=O)N2CCCN(c3nc4ccc(Cl)cc4s3)CC2)cc1,-8.22%
21,O=[N+]([O-])c1ccc(N2CCN(Cc3ccc(Br)o3)CC2)cc1,2.93%

row,SMILES,inhibition
1,Clc1ccc(N2CCN(Cc3ccc(Br)o3)CC2)cc1,0.17%
2,COc1ccc(N(CC(=O)N/N=C/c2ccco2)S(=O)(=O)c2ccccc2)cc1,-4.51%
3,O=C(c1ccoc1)N1CCC(CO)(CCc2ccccc2)CC1,-5.69%
4,O=C(COc1ccccc1[N+](=O)[O-])Nc1ccccc1N1CCCCC1,-4.5%
5,COC(=O)c1c(C)[nH]c(C(=O)/C=C/c2ccccc2Cl)c1C,3.39%
6,O=C(COc1ccccc1)Nc1sc2c(c1C(=O)NCc1cccnc1)CCCC2,-7.35%
7,O=C(Nc1sc2c(c1C(=O)NCc1cccnc1)CCCC2)c1ccco1,-2.45%
8,O=C(Nc1c2c(nn1-c1ccc(F)cc1)CS(=O)(=O)C2)c1ccc2c(c1)OCO2,-6.48%
9,COc1ccc(C(=O)/C=C/c2cn(CC(O)CN3CCN(C)CC3)c3ccccc23)cc1OC (stereo not drawn),8.14%
10,Cn1cc(/C=C/C(=O)c2ccccc2)c2ccccc21,58.1%
11,Cc1cc(C)c(CN2CCC(n3nccc3NC(=O)CCOc3ccccc3)CC2)cc1C,67.4%
12,O=C(Nc1ccc(-c2ccccc2)cc1)c1ccccc1,9.06%
13,COc1ccc(OCCN(C)CC(=O)Nc2c(C)cccc2C)cc1,-3.93%
14,Cc1c(C(=O)Nc2ccc(F)c(F)c2)oc2ccc(S(=O)(=O)N3CCCCC3)cc12,4.31%
15,Fc1ccc(Nc2ncnc3ccccc23)cc1,4.5%
16,N=c1c2ccccc2nnn1-c1ccc(C(F)(F)F)cc1,-1.84%
17,O=C(Nc1ncc2c(n1)-c1ccccc1OC2)c1ccc(Cl)cc1Cl,-7.91%
18,CCCCc1ncc(CN2CCN(Cc3ccc(C)cc3)C(CCO)C2)[nH]1 (stereo not drawn),0.18%
19,COc1ccc(NC(=O)C(=S)NC2CCCCC2)cc1,8.92%
20,C=CCc1c(C)nc(C)nc1N/N=C/c1ccccc1,-2.25%
21,C=CCc1c(C)nc(C)nc1N/N=C/c1ccc(F)cc1,6.56%
